# Test results as given in PubChem BioAssay (NCI).
# Values joined by “and” are separate entries in the source; they are usually repeats but may differ in a detail not shown here. Equal entries are not always repeated. This is part of a sample that, as a whole, favours compounds with a hit. Of some 83,000 tested, about 20% had one in any assay.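 The endpoint reported here, percent growth, reads 100 for growth as untreated, 0 for no net growth and -100 for all cells dead.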 Active and inactive are the calls of the source. The calls were made as follows: active = growth percent below 10; inactive = the rest.
# Test system: MDA-MB-468 breast
# Experiment: NCI-60 one-dose screen, 48 h (100 = growth as untreated, 0 = no growth, -100 = all killed)
# Details: 10 µM unless noted
row,SMILES,growth
1,CCCCCCNC(=O)Oc1ccc(/C(=C(\C)c2ccccc2)c2ccc(OCCN3CCCCC3)cc2)cc1,64.2% (inactive)
2,O=C1/C(=C/c2ccc(O)cc2)COc2ccc(O)cc21,100% (inactive)
3,Cc1ccc(-c2nc(C#N)c(S(=O)(=O)n3nc(-c4ccccc4)cc3N)o2)cc1,63.1% (inactive)
4,Cn1cc(-c2nn3cc(-c4ccncc4)nc3s2)c2cc(Cl)ccc21,64.8% (inactive)
5,COc1ccc(/C=C/C(=O)C(CC2CCC2)C(=O)/C=C/c2ccc(OC)c(OC)c2)cc1OC,-22.2% (active)
6,C=C1C(=O)O[C@H]2[C@H]1CC/C(COC(=O)c1cc3cc(Cl)ccc3[nH]1)=C\CC[C@@]1(C)O[C@@H]21,-59.6% (active)
7,CN(C)CCNc1cc(-c2ccccc2)nc2ccccc12,-33.3% (active)
8,COc1c(F)cc(-n2c(C(=O)N3CC(F)C3)cc3cccnc32)cc1F,98.4% (inactive)
9,FC(F)(F)c1cc(Br)cc(-c2cc(-c3ccc4c(c3)OCCO4)[nH]n2)c1,40.6% (inactive)
10,COc1cc(-c2nc3cc(Cl)c(Cl)cc3[nH]2)ccc1OCC(=O)N=Nc1c(O)[nH]c2ccc(Cl)cc12,-56.3% (active)
11,CN1C(=O)CCC(N2C(=O)c3cccc(NCCOCCOCCNC(=O)c4cc5c(o4)C(=O)c4ccccc4C5=O)c3C2=O)C1=O (stereo not given),-28.3% (active)
12,Cc1ccccc1OCC(O)COc1ccccc1C,105% (inactive)
13,CCN(CC)CCCNc1cccc2c(C)cc(OC)nc12,74.8% (inactive)
14,COc1cc2c(cc1OC)-c1ccc3cc4c(cc3c1N(CCCn1ccnc1)C2)OCO4,-63.7% (active)
15,COc1ccc(-c2nc(SCCC(C)C)nc(N/N=C\c3ccc(O)cc3)c2C#N)cc1,88.8% (inactive)
16,COc1ccc(Cn2cc3c(c2-c2ccccc2)CCCc2cnoc2-3)cc1,47.7% (inactive)
17,COc1cc(/C=C/c2cc(/C=C/c3ccc(O)c(OC)c3)n(C(N)=O)n2)ccc1O,-14.3% (active)
18,Cc1ccc2nc(N)nnc2c1,102% (inactive)
19,COc1ccc(C2=NN(C=O)C(c3ccc(OS(=O)(=O)c4ccc(C)cc4)c(OC)c3)C2)cc1 (stereo not given),18.1% (inactive)
20,S=C(Nc1ccc(Cl)cc1)Nc1ccc(Cl)cc1 (tested in a mixture with another compound),-16.6% (active)

row,SMILES,growth
1,OCCSc1ccc(Cl)cc1,106% (inactive)
2,COC(=O)[C@@]1(C)CC[C@]2(C)CC[C@]3(C)C(=CC(=O)[C@@H]4[C@@]5(C)Cc6c(n(CC#CCN7CCN(C)CC7)c7ccccc67)C(C)(C)[C@@H]5CC[C@]43C)[C@@H]2C1,69.1% (inactive)
3,Cc1cccc(C(=O)N(C(C)C)C(C)C)c1,105% (inactive)
4,Nc1nccc(=S)[nH]1,109% (inactive)
5,CN(C)c1ccc(C(Cc2ccc3ccccc3n2)Cc2ccc3ccccc3n2)cc1,32.6% (inactive) and 77% (inactive)
6,Cc1c(C)c2c(c(C)c1NC(=O)CCCCCCC(=O)O)CCC(C)(CCCC(C)CCCC(C)CCCC(C)C)O2 (stereo not given),90.1% (inactive)
7,CC1(c2ccc3ccccc3c2)CCC(=O)O1 (stereo not given),100% (inactive)
8,N#Cc1c(N)nnn1Cc1cc(=O)oc2ccc(O)cc12,101% (inactive)
9,CCOCC(=O)C(C#N)c1ccc(Cl)c(Cl)c1 (stereo not given),90.9% (inactive)
10,Cc1ccc2sc3c(NCCN)nc4ccccc4c3c(=O)c2c1,56.8% (inactive)
11,Cc1cc(C#Cc2ccccc2)ccc1-n1c(/C=C/c2cc(O)ccc2O)nc2ccccc2c1=O,-36.5% (active)
12,O=C(Cn1cncn1)Nc1ccc(-c2nc3ccccc3s2)cc1,-29.7% (active)
13,O=C(c1ccccc1)c1cc2ccccc2oc1=O,97.3% (inactive)
14,C[C@H](CCC[C@H](C)OS(=O)(=O)c1ccccc1)OS(=O)(=O)c1ccccc1,110% (inactive)
15,CC(=O)c1nc2ccccc2n1CC(=O)c1cccc(Cl)c1,32.7% (inactive)
16,ClC/C=C/CSc1ncnc2nc[nH]c12,103% (inactive) and 127% (inactive)
17,CC(C)c1[nH]ncc1-c1nc2ccc3[nH]ncc3c2c2c1CCCC2,69.3% (inactive)
18,O=[N+]([O-])c1cccc(/C=C/c2ccccn2)c1,48.1% (inactive)
19,COc1cc(-c2cc3ncccc3c3[nH]c(=O)c4cccnc4c23)cc(OC)c1OC,-10.5% (active)
20,Oc1ccc(/C=N\Nc2ccccn2)c(O)c1,9.5% (active)
